# hgDAF-12 ag: H. glycines DAF-12 receptor agonists, primary screen, cell-based, luminescence, HEK293, GAL4 fusion, UAS-luciferase | Nuclear hormone receptor DAF-12 (Heterodera glycines), GAL4 fusion | HEK293 GAL4-hgDAF12 UAS-luciferase reporter, agonist luminescence; normalized to butyrate control | activation, % at 6.8 µM | 370,000 tested, 1.8% active | AID 687014, 2013;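 active = activation above a cutoff set at the mean of all screened compounds plus 3 SD, cut at about 10% in these data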;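 note: 0% = DMSO wells and 100% = sodium butyrate wells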
# ssDAF-12 act: S. stercoralis DAF-12 nuclear receptor activators, primary screen, cell-based, luminescence, HEK293, GRIP1 co-expression, lit1-tk-luc. HEK293 ssDAF-12/GRIP1 lit1-tk-luc reporter; % of 3 µM dafachronic acid response. activation, % at 6.8 µM. 370,000 tested, 1% active;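 active = activation above the mean over all tested compounds plus 3 SD, cut at about 0.9% in these data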;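 note: 0% = DMSO-only wells and 100% = 3 µM delta7-dafachronic acid wells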
# DAX1 inh-1: DAX1 (NR0B1) inhibitors, primary screen, cell-based, HEK293, Gal4-DAX1, luciferase luminescence; HEK293 Gal4-DAX1 luciferase reporter; inhibition, % at 6.75 µM; 340,000 tested, 0.99% active; AID 504766, 2011;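 active = inhibition above the mean over all tested compounds plus 3 SD, cut at about 4.2% in these data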;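 note: 0% = DAX1-transfected cells with DMSO and 100% = empty-vector control cells with DMSO; inhibition shows as a rise in luminescence from relieved DAX1 repression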
# hcDAF-12 act: H. contortus DAF-12 nuclear receptor activators, primary screen, cell-based, luminescence, HEK293, lit1-tk-luc reporter; AID 652067, 2013; 370,000 tested, 1.4% active; HEK293 hcDAF-12 lit1-tk-luc reporter; 0% DMSO, 100% Δ7-dafachronic acid; activation, % at 6.8 µM;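 active = activation above the mean of all tested compounds plus 3 SD, cut at about 5.5% in these data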;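 note: 100% = response to 3 µM Δ7-dafachronic acid high control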
# DAX1 inh-2: DAX1 (NR0B1) inhibitors on StAR promoter, primary screen, cell-based, luminescence, SF-1 (NR5A1), full-length DAX-1; HEK293T StAR-luciferase reporter, SF-1/DAX-1 repression relief; 370,000 tested, 1.1% active; inhibition, % at 6.8 µM;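 active = inhibition above the mean over all tested compounds plus 3 SD, cut at about 3.6% in these data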;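 note: 0% = DAX-1 cells with DMSO and 100% = cells lacking DAX-1 with DMSO; higher inhibition means more luminescence from relief of DAX-1 repression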
# hgDAF12 conf: H. glycines DAF-12 receptor agonists, confirmation, cell-based, luminescence, HEK293, GAL4-LBD fusion. shares compounds with hgDAF-12 ag. HEK293 GAL4-hgDAF12 luciferase reporter, agonist mode; percent of butyrate response. activation, % at 6.8 µM. 3,300 tested, 80% active. AID 743050, 2013;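 active = mean activation over triplicate wells above the hit cutoff derived from the earlier primary screen, cut at about 11% in these data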;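 note: 0% = DMSO low control and 100% = 2 mM sodium butyrate high control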
# LXRb DAF12 ctr: LXR agonists, Gal4 luciferase reporter, confirmation, counter-screen for hgDAF-12 agonist project, cell-based, luminescence, HEK293, H. glycines campaign; 24 h; 3,300 tested, under 10 active; AID 743051, 2013; activation, % at 6.8 µM; shares compounds with hgDAF-12 ag;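 active = mean activation of the triplicate above a set limit carried over from the primary screen, none filed active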
# Target sequence (P55055 whole entry, looked up, the tested form may be a part): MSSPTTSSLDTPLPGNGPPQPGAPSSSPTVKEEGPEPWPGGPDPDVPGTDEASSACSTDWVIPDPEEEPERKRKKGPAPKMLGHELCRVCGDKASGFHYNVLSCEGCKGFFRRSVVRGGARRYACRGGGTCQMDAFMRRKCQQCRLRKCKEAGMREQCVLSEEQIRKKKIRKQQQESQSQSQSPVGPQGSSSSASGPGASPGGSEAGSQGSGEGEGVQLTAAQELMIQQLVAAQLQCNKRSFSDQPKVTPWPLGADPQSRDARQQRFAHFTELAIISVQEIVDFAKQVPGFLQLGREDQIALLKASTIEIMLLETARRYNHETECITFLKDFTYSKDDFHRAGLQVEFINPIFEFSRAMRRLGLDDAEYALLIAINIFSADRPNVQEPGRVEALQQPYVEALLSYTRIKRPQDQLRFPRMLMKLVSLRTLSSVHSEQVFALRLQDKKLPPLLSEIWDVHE
# Starred values were filed as active, the others as inactive; nt = no result given. Hits are enriched below; roughly 4.1% of the tested compounds scored in any of these assays.
SMILES,hgDAF-12 ag,ssDAF-12 act,DAX1 inh-1,hcDAF-12 act,DAX1 inh-2,hgDAF12 conf,LXRb DAF12 ctr
O=C1NC(=O)C(=Cc2ccc(Cl)cc2Cl)S1,18*,1,3,3,4.4*,14*,1
Cc1ccc(S(=O)(=O)N(C)C[C@@H]2OCc3cnnn3CCCC(=O)N([C@H](C)CO)C[C@H]2C)cc1,0,-1,1,0,0,nt,nt
c1cnc(SCCOc2ccc3c(c2)CCC3)nc1,15*,0,7.6*,4,3.7*,17*,1
C=CCNC(=O)NCC1CCN(Cc2ccc(OC)cc2)CC1,-1,-2,nt,3,-1,nt,nt
CCCCOC(=O)c1ccc(NC(=O)COC(=O)C2CC2C)cc1 (stereo unspecified),3,-1,1,1,2,nt,nt
CN(C)c1ccc(C(=O)OCC(=O)c2ccc[nH]2)cc1,15*,0,1,4,0,15*,0
COc1ccc(NC(=O)C2(C)CCCN(C(C)=O)C2)cc1F (stereo unspecified),1,-1,nt,-1,-1,nt,nt
C/C(=N\O)c1ccc(N2C(=O)C3CC=C(Cl)CC3C2=O)cc1 (stereo unspecified),14*,0,5.0*,4,4,15*,1
Cc1cnc2c(c1)C(=O)c1ccccc1-2,1,-1,1,2,0,nt,nt
COc1cc(/C=N/O)ccc1OCc1ccc(C(=O)O)cc1,13*,0,-6,3,2,16*,1
Cc1c(C(=O)NCCc2ccccc2)oc2ccccc12,16*,0,2,4,3,14*,1
O=C(Nc1ccccc1Cl)c1ccc(Cl)cc1Cl,4,-1,1,-1,0,nt,nt
C[C@@H]1CN([C@H](C)CO)C(=O)CCCn2nncc2CO[C@H]1CN(C)C(=O)Nc1cccc2ccccc12,3,0,1,2,-1,nt,nt
COC(=O)C1CN(C2CCCC2)CCS(=O)(=O)N1Cc1ccc(C)cc1 (stereo unspecified),-1,-2,nt,-2,-2,nt,nt
O=C(CCc1nc(-c2ccccc2F)no1)NCCc1cccc(F)c1,3,-1,nt,-1,-1,nt,nt
CC(C)CN1C(=O)C[C@@]2(C(=O)N(C)c3ccc(NC(=O)C(C)(C)C)cc32)C1c1ccccc1 (stereo partly specified),1,-1,nt,0,1,nt,nt
CCOC(=O)CSc1nc2ccc(N)cc2s1,-2,0,-1,1,0,nt,nt
O=C1/C(=C/c2ccccc2)CCCc2ccccc21,14*,0,0,3,1,11*,0
Cc1ccc(OCc2nc3ccccc3[nH]2)cc1,16*,0,0,6.0*,4.2*,13*,1
Nc1ccc(N=Nc2ccccc2)c(N)n1,16*,-1,1,3,4.1*,13*,0
Nc1ccc2cc3ccc(N)cc3nc2c1,28*,1.7*,nt,32*,-2,6,0
Cc1ccc(NC(=O)C(=O)N2CCCC2)cc1Cl,15*,0,3,2,3,13*,0
CCn1c(/C=N/Nc2ccc(C(=O)O)cc2)nc2ccccc21,-1,-1,1,1,0,nt,nt
O=C(Nc1ccc(Cl)cc1F)c1ccccc1Br,15*,-1,1,5,4.4*,14*,1
COc1ccccc1C=NN=Cc1ccccc1O,2,1,4,5,1,nt,nt
SMILES,hgDAF-12 ag,ssDAF-12 act,DAX1 inh-1,hcDAF-12 act,DAX1 inh-2,hgDAF12 conf,LXRb DAF12 ctr
Cc1cccc(N2C(=O)C3C4C=CC(CC4)C3C2=O)c1 (stereo unspecified),2,-1,0,-3,0,nt,nt
O=C(NC(=S)NNC(=O)c1cccs1)c1ccccc1,4,0,1,4,1,nt,nt
O=C1c2ccccc2NC(c2ccccc2)N1/N=C/c1ccccc1 (stereo unspecified),15*,1,1,5,3,15*,1
COc1ccc(-c2cc(=O)c3c(O)cc(O)cc3o2)cc1,13*,-1,1,0,4.1*,15*,1
O=C(N/N=C/C(Cl)=C/c1ccccc1)c1ccccn1,15*,0,3,4,3,12*,1
COCc1[nH]nc2c1C(c1cccc(C(F)(F)F)c1)N(c1ccccc1)C2=O (stereo unspecified),-1,-1,nt,-1,1,nt,nt
O=C(CSc1nc2ccsc2c(=O)n1CC1CCC(C(=O)O)CC1)c1ccc(Cl)cc1 (stereo unspecified),-2,-1,0,-2,1,nt,nt
CCOc1ccc(NC(=O)CSc2nnc(-c3n[nH]c4c3CCC4)n2N)cc1,4,-1,nt,-1,-3,nt,nt
Oc1ccccc1C=Nc1ccccc1-c1nc2ccccc2[nH]1,18*,-1,3,2,2,-2,0
Cc1ccc(NC(=O)CSCc2ccc(F)cc2)cc1,14*,-1,-1,3,2,10,0
CCC1CCCCN1C(=O)CSc1nnc(-c2ccc3c(c2)OCCO3)o1 (stereo unspecified),-1,-1,0,-2,0,nt,nt
O=C(O)c1cccc(-c2nnn(Cc3ccccc3)n2)c1,15*,1,-1,5.7*,2,11*,1
O=C(Nc1cccc(C(=O)O)c1)Nc1ccccc1Cl,18*,0,-8,3,2,9,1
O=C(N/N=C/c1ccc(OC(=O)c2ccco2)cc1)c1ccccn1,17*,0,nt,3,4.0*,15*,1
COc1ccc(-c2cc3ccc(O)cc3oc2=O)cc1,14*,0,1,5,3,14*,1

# Bioassay records as filed in PubChem BioAssay.
